# Results published in PubChem BioAssay (EPA / NIEHS).
# The source made the active and inactive calls. Rule for the calls: active = hit-call score of the fitted dose curve at least 0.9, where 1 is the maximum; inactive = score below 0.9.
# Assay: ATG_PXRE_CIS: Attagene CIS-FACTORIAL HepG2 Assay for human Pregnane X Receptor Element (PXRE) (AID 2282957)
# Conditions: HepG2 Attagene CIS-FACTORIAL PXRE reporter, mRNA; actives raise or lower the signal
# Outline: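 Endogenous transcription factor activity in HepG2 was gauged through induction of reporter mRNA driven by a cis-regulating promoter element, sampled 24 h post-treatment. Activity was fitted in both directions against DMSO negative control.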
SMILES,AC50,outcome
CCCCCCCCCCCC#N,27.8 µM (active),
O=C(NC(=O)c1c(F)cccc1F)Nc1ccc(Oc2ccc(C(F)(F)F)cc2Cl)cc1F,3.15 µM (active),
CC1CCCC1.[C-]#[O+].[C-]#[O+].[C-]#[O+].[Mn],,inactive
CCCCNP(N)(N)=S,,inactive
Nc1ccccc1C(=O)Oc1ccc2ccccc2c1,,inactive
CC(C)CCCCCCCOC(=O)c1ccccc1C(=O)OCCCCCCCC(C)C,1.19 µM (active),
CN1C[C@H](C(=O)N[C@]2(C)O[C@@]3(O)[C@@H]4CCCN4C(=O)[C@H](Cc4ccccc4)N3C2=O)C=C2c3cccc4[nH]cc(c34)C[C@H]21,0.445 µM (active),
O=[N+]([O-])C=Cc1ccccc1,56.8 µM (active),
Nc1ccc(Cl)c(Cl)c1,,inactive
CCCCOP(=O)(O)OCCCC,,inactive
O=C(O)CCl,,inactive
CC(O)CN(CC(C)O)CC(C)O (configuration not stated),,inactive
Nc1cc(Cl)cc(Cl)c1,,inactive
O=[N+]([O-])c1ccc(Cl)cc1,,inactive
Cc1ccc(C)c2ccccc12,33.4 µM (active),
C=CCO,,inactive
COC(=O)COc1ccc(Cl)cc1Cl,,inactive
[CH3][Sn]([Cl])([Cl])[Cl],,inactive
Nc1ccc(-c2ccc(N)c(N)c2)cc1N,,inactive
c1cc(OCC2CO2)ccc1Cc1ccc(OCC2CO2)cc1 (configuration not stated),8.22 µM (active),
C=CC(=O)OCCCCOC(=O)C=C,158 µM (active),
CCOC(=O)C1OC1(C)c1ccccc1 (configuration not stated),100 µM (active),
COc1ncc(F)c2nc(S(=O)(=O)Nc3c(F)cccc3F)nn12,15.3 µM (active),
CC(C)[C@@H](C(=O)O[C@@H](C#N)c1cccc(Oc2ccccc2)c1)c1ccc(Cl)cc1,0.678 µM (active),
C[C@]12CC[C@H]3[C@@H](CC[C@@]45O[C@@H]4C(O)=C(C#N)C[C@]35C)[C@@H]1CC[C@@H]2O,27.2 µM (active),
O=[N+]([O-])c1cc([N+](=O)[O-])c2ccccc2c1,8.8 µM (active),
O=C(O)C(Br)Br,,inactive
C=CC(=O)OCCO,,inactive
CCCCCCCCCCCCCCCC[N+](C)(C)C,20.3 µM (active),

# Assay: ATG_PPRE_CIS: Attagene CIS-FACTORIAL HepG2 Assay for human Peroxisome Proliferator-activated Response Element (PPRE) (AID 2282958)
# Conditions: HepG2 PPRE cis-element reporter, Attagene transcription factor profiling; actives raise or lower the signal
# Outline: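 Multiplexed reporter transcription units under cis-regulatory promoters were transfected into HepG2 cells to capture endogenous factor activity. A 24 h incubation preceded RNA isolation and fluorescent RT-PCR fragment analysis.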
SMILES,outcome,AC50
CCCCCCCCCCCC#N,inactive,
O=C(NC(=O)c1c(F)cccc1F)Nc1ccc(Oc2ccc(C(F)(F)F)cc2Cl)cc1F,inactive,
CC1CCCC1.[C-]#[O+].[C-]#[O+].[C-]#[O+].[Mn],inactive,
CCCCNP(N)(N)=S,inactive,
CC(=O)C=Cc1ccccc1,inactive,
CCC(=O)c1ccc(Cl)cc1,inactive,
C=CC(=O)OC,inactive,
N#CCNCC#N,inactive,
CN(C)N,inactive,
O=[N+]([O-])C=Cc1ccccc1,,61.5 µM (active)
Nc1ccc(Cl)c(Cl)c1,inactive,
CCCCOP(=O)(O)OCCCC,inactive,
Nc1cc(Cl)cc(Cl)c1,inactive,
Cc1ccc(C)c2ccccc12,inactive,
[CH3][Sn]([Cl])([Cl])[Cl],inactive,
CC(=O)c1cc2c(cc1C)C(C)(C)C(C)CC2(C)C (configuration not stated),inactive,
Nc1ccc(-c2ccc(N)c(N)c2)cc1N,inactive,
c1cc(OCC2CO2)ccc1Cc1ccc(OCC2CO2)cc1 (configuration not stated),,51.5 µM (active)
C=CC(=O)OCCCCOC(=O)C=C,inactive,
[Cl][Sb]([Cl])[Cl],inactive,
CC(C)[C@@H](C(=O)O[C@@H](C#N)c1cccc(Oc2ccccc2)c1)c1ccc(Cl)cc1,inactive,
C[C@]12CC[C@H]3[C@@H](CC[C@@]45O[C@@H]4C(O)=C(C#N)C[C@]35C)[C@@H]1CC[C@@H]2O,inactive,
O=[N+]([O-])c1cc([N+](=O)[O-])c2ccccc2c1,inactive,
CCCCCCCCCCCCCCCC[N+](C)(C)C,inactive,

# Assay: ATG_RORE_CIS: Attagene CIS-FACTORIAL HepG2 Assay for human RAR-related Orphan Receptor Element (RORE) (AID 2282959)
# Conditions: HepG2 Attagene cis-factorial RORE reporter, mRNA; actives raise or lower the signal
# Outline: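 Fluorescence intensity of reporter-specific cDNA fragments, separated by capillary electrophoresis, gives the signal. Source: HepG2 liver cells transiently transfected with cis-element reporters and exposed 24 h; DMSO-normalized bidirectional fit.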
SMILES,outcome,AC50
CCCCCCCCCCCC#N,inactive,
O=C(NC(=O)c1c(F)cccc1F)Nc1ccc(Oc2ccc(C(F)(F)F)cc2Cl)cc1F,inactive,
CC1CCCC1.[C-]#[O+].[C-]#[O+].[C-]#[O+].[Mn],inactive,
CC(=O)C=Cc1ccccc1,inactive,
CCC(=O)c1ccc(Cl)cc1,inactive,
Nc1ccccc1C(=O)Oc1ccc2ccccc2c1,inactive,
C=CC(=O)OC,inactive,
CC(C)CCCCCCCOC(=O)c1ccccc1C(=O)OCCCCCCCC(C)C,inactive,
N#CCNCC#N,inactive,
CN(C)N,inactive,
CN1C[C@H](C(=O)N[C@]2(C)O[C@@]3(O)[C@@H]4CCCN4C(=O)[C@H](Cc4ccccc4)N3C2=O)C=C2c3cccc4[nH]cc(c34)C[C@H]21,inactive,
O=[N+]([O-])C=Cc1ccccc1,inactive,
Nc1ccc(Cl)c(Cl)c1,inactive,
CCCCOP(=O)(O)OCCCC,inactive,
O=C(O)CCl,inactive,
CC(O)CN(CC(C)O)CC(C)O (configuration not stated),inactive,
Nc1cc(Cl)cc(Cl)c1,inactive,

SMILES,outcome,AC50
O=[N+]([O-])c1ccc(Cl)cc1,inactive,
Cc1ccc(C)c2ccccc12,inactive,
COC(=O)COc1ccc(Cl)cc1Cl,inactive,
[CH3][Sn]([Cl])([Cl])[Cl],inactive,
CC(=O)c1cc2c(cc1C)C(C)(C)C(C)CC2(C)C (configuration not stated),,166 µM (active)
Nc1ccc(-c2ccc(N)c(N)c2)cc1N,inactive,
c1cc(OCC2CO2)ccc1Cc1ccc(OCC2CO2)cc1 (configuration not stated),inactive,
c1ccc2c(c1)CCCC2,inactive,
CCOC(=O)C1OC1(C)c1ccccc1 (configuration not stated),inactive,
[Cl][Sb]([Cl])[Cl],inactive,
COc1ncc(F)c2nc(S(=O)(=O)Nc3c(F)cccc3F)nn12,inactive,
CC(C)[C@@H](C(=O)O[C@@H](C#N)c1cccc(Oc2ccccc2)c1)c1ccc(Cl)cc1,inactive,
C[C@]12CC[C@H]3[C@@H](CC[C@@]45O[C@@H]4C(O)=C(C#N)C[C@]35C)[C@@H]1CC[C@@H]2O,inactive,
O=[N+]([O-])c1cc([N+](=O)[O-])c2ccccc2c1,inactive,
O=C(O)C(Br)Br,inactive,
C=CC(=O)OCCO,,59.1 µM (active)
CCCCCCCCCCCCCCCC[N+](C)(C)C,inactive,
